This note sets out measurements from PubChem BioAssay (EPA / NIEHS).

Active and inactive are the calls of the source. The calls were made as follows: active = hit-call score of the fitted dose curve at least 0.9, where 1 is the maximum; inactive = score below 0.9.

Common to all, as to settings: mRNA level, 48 h; actives raise or lower the signal
Read-out in experiment [1]: Cyclin Dependent Kinase Inhibitor 1A (CDKN1A), CDKN1A (gene 1026)
The experiment is described as follows: LTEA_HepaRG_CDKN1A: Life Technologies and Expression Analysis (LTEA) Assay for Cyclin Dependent Kinase Inhibitor 1A (CDKN1A) using HepaRG (AID 2283450). Put shortly: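 Differentiated HepaRG cells in serum-free induction medium, exposed 48 h in duplicate to eight half-log concentrations up to 100 uM in 0.5% DMSO. mRNA measured by TaqMan qRT-PCR, normalized to ACTB, GAPDH, POLR2A; bidirectional fit versus DMSO.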

Read-out in experiment [2]: Cyclin D1 (CCND1), CCND1 (gene 595)
The experiment is described as follows: LTEA_HepaRG_CCND1: Life Technologies and Expression Analysis (LTEA) Assay for Cyclin D1 (CCND1) using HepaRG (AID 2283451).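 As to AC50: TaqMan qRT-PCR transcript level normalised to ACTB GAPDH and POLR2A housekeeping genes.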 Put shortly: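 Differentiated HepaRG cells exposed 48 h in serum-free induction medium to eight half-log concentrations from 100 uM top, 0.5% DMSO, duplicates. CCND1 mRNA measured by Fluidigm TaqMan qRT-PCR, normalised to ACTB, GAPDH, POLR2A; bidirectional fit.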

Read-out in experiment [3]: flavin-containing dimethylaniline monooxygenases 3 (FMO3), FMO3 (gene 2328)
The experiment is described as follows: LTEA_HepaRG_FMO3: Life Technologies and Expression Analysis (LTEA) Assay for flavin-containing dimethylaniline monooxygenases 3 (FMO3) using HepaRG (AID 2283453).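 As to AC50: FMO3 transcript by TaqMan qRT-PCR normalized to ACTB GAPDH and POLR2A.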 Put shortly:
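HepaRG, 48 h exposure, 8-pt half-log series from 100 uM, 0.5% DMSO vehicle, duplicates; FMO3 transcript by Fluidigm TaqMan qRT-PCR, housekeeping-normalized; gain/loss fit vs DMSO.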

Read-out in experiment [4]: Cytochrome P450 (CYP1A1), CYP1A1 (gene 1543)
The experiment is described as follows: LTEA_HepaRG_CYP1A1: Life Technologies and Expression Analysis (LTEA) Assay for Cytochrome P450 (CYP1A1) using HepaRG (AID 2283454). Put shortly:
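Differentiated human HepaRG cells, after 48 h plating, exposed in duplicate for 48 h in serum-free induction medium to 8 half-log concentrations up to 100 uM in 0.5% DMSO. CYP1A1 mRNA by qRT-PCR, normalized to ACTB/GAPDH/POLR2A; bidirectional fit versus DMSO.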

Read-out in experiment [5]: CFLAR gene, CFLAR (gene 8837)
Put plainly: LTEA_HepaRG_CFLAR: Life Technologies and Expression Analysis (LTEA) Assay for CFLAR gene using HepaRG (AID 2283455). Put shortly: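 HepaRG cells were plated for 48 h, switched to serum-free induction medium, then exposed in duplicate for 48 h to 8 concentrations (top 100 uM, half-log steps, 0.5% DMSO). CFLAR mRNA was measured by qRT-PCR, normalized to ACTB, GAPDH and POLR2A.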

Read-out in experiment [6]: Forkhead box O1 (FOXO1), FOXO1 (gene 2308)
The experiment is described as follows: LTEA_HepaRG_FOXO1: Life Technologies and Expression Analysis (LTEA) Assay for Forkhead box O1 (FOXO1) using HepaRG (AID 2283456). Put shortly: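 Differentiated human HepaRG cells in serum-free induction medium were exposed in duplicate for 48 h to eight half-log concentrations (top 100 uM, 0.5% DMSO). FOXO1 mRNA was measured by TaqMan qRT-PCR, normalised to ACTB, GAPDH and POLR2A, and fitted bidirectionally against DMSO.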

Read-out in experiment [7]: growth arrest and DNA damage 45 (GADD45A), GADD45A (gene 1647)
The experiment is described as follows: LTEA_HepaRG_GADD45A: Life Technologies and Expression Analysis (LTEA) Assay for growth arrest and DNA damage 45 (GADD45A) using HepaRG (AID 2283458). Put shortly:
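Differentiated HepaRG cells were exposed in duplicate for 48 h in serum-free induction medium to 8-point half-log concentrations up to 100 uM in 0.5% DMSO. GADD45A mRNA was measured by TaqMan qRT-PCR, normalized to ACTB, GAPDH and POLR2A, with bidirectional fitting versus DMSO.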

Read-out in experiment [8]: Forkhead box O3 (FOXO3), FOXO3 (gene 2309)
Put plainly: LTEA_HepaRG_FOXO3: Life Technologies and Expression Analysis (LTEA) Assay for Forkhead box O3 (FOXO3) using HepaRG (AID 2283459). The essentials: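 Differentiated human HepaRG cells in serum-free induction medium were exposed in duplicate for 48 h to eight half-log concentrations up to 100 uM in 0.5% DMSO. FOXO3 mRNA was quantified by qRT-PCR, normalized to ACTB, GAPDH and POLR2A, with bidirectional fitting versus DMSO.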

Read-out in experiment [9]: ABC Transporter (ABCB1), ABCB1 (gene 5243)
The experiment is described as follows: LTEA_HepaRG_ABCB1: Life Technologies and Expression Analysis (LTEA) Assay for ABC Transporter (ABCB1) using HepaRG (AID 2283460). Put shortly:
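Differentiated human HepaRG cells, plated 48 h then switched to serum-free induction medium, were exposed in duplicate to eight half-log concentrations up to 100 uM in 0.5% DMSO for 48 h. ABCB1 mRNA was measured by TaqMan qRT-PCR, normalized to ACTB/GAPDH/POLR2A.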

Read-out in experiment [10]: growth arrest and DNA damage 45 (GADD45B), GADD45B (gene 4616)
Put plainly: LTEA_HepaRG_GADD45B: Life Technologies and Expression Analysis (LTEA) Assay for growth arrest and DNA damage 45 (GADD45B) using HepaRG (AID 2283461). The essentials:
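Differentiated human HepaRG cells in serum-free induction medium exposed 48 h in duplicate to eight concentrations, top 100 uM, half-log steps, 0.5% DMSO. GADD45B mRNA by TaqMan qRT-PCR, normalized to ACTB, GAPDH, POLR2A; bidirectional fit versus DMSO.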

Read-out in experiment [11]: ABC Transporter (ABCC3), ABCC3 (gene 8714)
Put plainly: LTEA_HepaRG_ABCC3: Life Technologies and Expression Analysis (LTEA) Assay for ABC Transporter (ABCC3) using HepaRG (AID 2283462). Put shortly: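 Differentiated human HepaRG cells exposed 48 h in serum-free induction medium, 0.5% DMSO vehicle, 8-point half-log series to 100 uM in duplicate. ABCC3 mRNA by qRT-PCR, normalised to ACTB, GAPDH, POLR2A; bidirectional fit vs DMSO.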

Read-out in experiment [12]: ABC Transporter (ABCB11), ABCB11 (gene 8647)
The experiment is described as follows: LTEA_HepaRG_ABCB11: Life Technologies and Expression Analysis (LTEA) Assay for ABC Transporter (ABCB11) using HepaRG (AID 2283463). The essentials: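 Differentiated human HepaRG cells were exposed for 48 h in serum-free induction medium to eight half-log concentrations up to 100 uM in 0.5% DMSO. ABCB11 mRNA was quantified by qRT-PCR, normalized to ACTB, GAPDH and POLR2A, and fitted bidirectionally versus DMSO.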

Read-out in experiment [13]: ABC Transporter (ABCC2), ABCC2 (gene 1244)
The experiment is described as follows: LTEA_HepaRG_ABCC2: Life Technologies and Expression Analysis (LTEA) Assay for ABC Transporter (ABCC2) using HepaRG (AID 2283464). Put shortly: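 Differentiated HepaRG cells in serum-free induction medium exposed 48 h to eight half-log concentrations up to 100 uM, 0.5% DMSO, in duplicate. ABCC2 mRNA measured by qRT-PCR (TaqMan, Fluidigm), normalized to ACTB, GAPDH and POLR2A. Fitted in both directions against DMSO.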

Read-out in experiment [14]: Broad substrate specificity ATP-binding cassette transporter ABCG2 (Homo sapiens) (UniProt Q9UNQ0)
Put plainly: LTEA_HepaRG_ABCG2: Life Technologies and Expression Analysis (LTEA) Assay for ABC Transporter (ABCG2) using HepaRG (AID 2283465). Put shortly:
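Differentiated HepaRG cells in serum-free induction medium were exposed for 48 h, in duplicate, to eight half-log concentrations up to 100 uM in 0.5% DMSO. ABCG2 mRNA was measured by TaqMan qRT-PCR, normalized to ACTB, GAPDH and POLR2A, and fitted bidirectionally versus DMSO.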

Read-out in experiment [15]: ATP-citrate lyase (ACLY), ACLY (gene 47)
The experiment is described as follows: LTEA_HepaRG_ACLY: Life Technologies and Expression Analysis (LTEA) Assay for ATP-citrate lyase (ACLY) using HepaRG (AID 2283466). Put shortly: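 Differentiated human HepaRG cells in serum-free induction medium exposed 48 h, in duplicate, to eight half-log concentrations from 100 uM top in 0.5% DMSO; ACLY mRNA measured by qRT-PCR, normalized to ACTB, GAPDH, POLR2A, fitted bidirectionally versus DMSO.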

Read-out in experiment [16]: Peroxisomal acyl-coenzyme A oxidase 1 (ACOX1) gene, ACOX1 (gene 51)
The experiment is described as follows: LTEA_HepaRG_ACOX1: Life Technologies and Expression Analysis (LTEA) Assay for Peroxisomal acyl-coenzyme A oxidase 1 (ACOX1) gene using HepaRG (AID 2283467). The essentials:
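Differentiated human HepaRG cells were exposed in duplicate for 48 h in serum-free induction medium to eight half-log concentrations up to 100 uM in 0.5% DMSO. ACOX1 mRNA was then quantified by TaqMan qRT-PCR, normalized to ACTB, GAPDH and POLR2A.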

Read-out in experiment [17]: Alkaline Phosphatase, Placental (ALPP) gene, ALPP (gene 250)
The experiment is described as follows: LTEA_HepaRG_ALPP: Life Technologies and Expression Analysis (LTEA) Assay for Alkaline Phosphatase, Placental (ALPP) gene using HepaRG (AID 2283468). The essentials:
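HepaRG cells plated 48 h, then exposed in duplicate for 48 h in serum-free induction medium to 8-point half-log series from 100 uM in 0.5% DMSO. ALPP mRNA by TaqMan qRT-PCR, normalized to ACTB/GAPDH/POLR2A; bidirectional fit versus DMSO.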

Read-out in experiment [18]: Bcl-2 (BAD) gene, BAD (gene 572)
The experiment is described as follows: LTEA_HepaRG_BAD: Life Technologies and Expression Analysis (LTEA) Assay for Bcl-2 (BAD) gene using HepaRG (AID 2283469). Put shortly: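 Differentiated human HepaRG cells in serum-free induction medium were exposed in duplicate for 48 h to eight concentrations (top 100 uM, half-log steps, 0.5% DMSO). BAD mRNA was quantified by qRT-PCR normalised to ACTB, GAPDH and POLR2A, with bidirectional fitting versus DMSO.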

Chain of Broad substrate specificity ATP-binding cassette transporter ABCG2 (Homo sapiens) (Q9UNQ0 whole entry, looked up): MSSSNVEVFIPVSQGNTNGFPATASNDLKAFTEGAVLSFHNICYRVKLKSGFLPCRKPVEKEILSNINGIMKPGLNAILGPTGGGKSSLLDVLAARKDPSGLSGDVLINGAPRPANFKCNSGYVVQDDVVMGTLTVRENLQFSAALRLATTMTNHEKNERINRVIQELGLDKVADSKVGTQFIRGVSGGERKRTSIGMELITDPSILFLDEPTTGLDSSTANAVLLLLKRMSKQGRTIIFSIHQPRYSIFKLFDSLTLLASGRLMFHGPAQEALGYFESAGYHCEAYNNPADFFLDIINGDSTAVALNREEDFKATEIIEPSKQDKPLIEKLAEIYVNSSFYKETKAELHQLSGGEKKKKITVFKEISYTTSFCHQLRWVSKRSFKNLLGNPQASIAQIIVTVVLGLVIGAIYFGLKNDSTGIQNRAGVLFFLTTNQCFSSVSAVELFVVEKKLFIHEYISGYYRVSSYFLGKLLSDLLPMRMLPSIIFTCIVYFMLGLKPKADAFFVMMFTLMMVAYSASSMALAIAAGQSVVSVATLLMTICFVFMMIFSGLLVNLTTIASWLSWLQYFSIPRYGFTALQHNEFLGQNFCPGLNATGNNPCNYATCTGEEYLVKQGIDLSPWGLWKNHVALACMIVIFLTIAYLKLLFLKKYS

On to `CCCCc1nc2cccnc2n1Cc1ccc(-c2ccccc2-c2nnn[nH]2)cc1`, for which the compound was called inactive in experiment [1], in [2], in [3], in experiment [5], in [6] and in experiment [7]. In addition, the compound was classed as inactive in [8], in experiment [10], in [11], in experiment [15] and in experiment [16]. Further, the AC50 in experiment [4] was 50 µM (active); in experiment [9], 50 µM (active); in [12], 89.8 µM (active); in experiment [13] it was 50 µM (active); in [14] it was 27.1 µM (active); in [17], 15.5 µM (active).

Consider `COc1ccc(C(=O)Nc2nc3ccccc3c(NCc3ccccc3)c2C#N)cc1`, for which the AC50 in experiment [1] was 26.3 µM (active); in experiment [2], 16.8 µM (active); in experiment [3] it was 16.2 µM (active); in [4] it was 1.39 µM (active); in experiment [10], 16 µM (active); in experiment [12], 13.3 µM (active). For the same compound, the AC50 in experiment [14] was 17.4 µM (active); in experiment [15], 16.5 µM (active); in experiment [16], 13.3 µM (active). Moreover, the call in [5], in [6], in experiment [7], in experiment [8], in [9] and in experiment [11] was inactive. Besides, the compound was called inactive in experiment [13] and in experiment [18].

For `COc1ccc(OC(F)(F)F)cc1CN[C@H]1CCCN[C@H]1c1ccccc1`, the AC50 was 89.6 µM (active) in experiment [1]; 87.1 µM (active) in experiment [2]; 72.7 µM (active) in experiment [3]; 12.6 µM (active) in experiment [4]; 84.1 µM (active) in [5]; 93.8 µM (active) in [6]. For the same compound, the half-maximal activity concentration (AC50) was 76.3 µM (active) in experiment [8]; 83.7 µM (active) in experiment [9]; 82.9 µM (active) in experiment [13]; 95.6 µM (active) in experiment [15]; 64.3 µM (active) in [16]. For the same compound, the compound was classed as inactive in [7], in experiment [10], in experiment [11], in experiment [12] and in experiment [14].

One may read the AC50 as the concentration at which the activity in the assay is half-maximal.
